A selection: hits, their analogues and other compounds. The true share with any hit is near 18%.
TGFb inhibitor – inhibitors of TGF-b signaling. HepG2 CAGA-GFP TGF-b/SMAD3 reporter, GFP fluorescence, 18 h; TGF-beta stimulated, 500 pg/mL final. Potency, µM (doses to about 46.1 µM), for the others: at the highest dose activity, negative = inhibition, usual class: inhibitors. 410,000 tested, 1.2% active. AID 588855; note: potency is the fitted concentration of half-maximal effect; % is set by controls: 0 for no effect and ±100 for the full control effect; nearly all actives have a fitted effect of over 65% in size
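HEPG2 CAGA-GFP, 1000 cells/well; 2 h settle, 37 C; cpd via pin tool; TGF-b 500 pg/mL final; 18 h, 37 C; GFP imaging ex488/em500-530; %Activity normalised to -TGF-b and +DMSO controls; CRC fit, curve class.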
HepG2 tox – kills HepG2 cells in TGF-b inhibitor counter-screen. HepG2 CAGA-GFP viability, ATP luminescence, 18 h. Potency, µM (series often up to 46.1 µM), without a hit: at the highest dose activity change, negative = cytotoxicity, most hits filed as cytotoxic. 410,000 tested, 0.76% active; note: potency is the fitted concentration of half-maximal effect
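CellTiter-Glo luminescence gave cytotoxicity after 18 hours at 37 degrees C. The cells were HepG2 CAGA-GFP in 1% FBS DMEM, stimulated with 500 pg/mL TGF-beta after compound addition. %Activity was normalised to no-cell wells (complete cell-killing) and DMSO (no toxicity), and curves were fitted and classified.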
TDP1 block – TDP1 (human) enzyme inhibition; Q9NUW8; recombinant TDP1, AlphaScreen DNA substrate cleavage; Potency, µM (highest dose often 130 µM), for inactives: at the top dose activity change, negative = inhibition, most hits filed as inhibitors; 350,000 tested, 0.28% active; note: potency is the fitted concentration of half-maximal effect; % is set by controls: 0 for no effect and ±100 for the full control effect; nearly all actives have a fitted effect of over 40% in size
Target sequence (Q9NUW8 whole entry, looked up): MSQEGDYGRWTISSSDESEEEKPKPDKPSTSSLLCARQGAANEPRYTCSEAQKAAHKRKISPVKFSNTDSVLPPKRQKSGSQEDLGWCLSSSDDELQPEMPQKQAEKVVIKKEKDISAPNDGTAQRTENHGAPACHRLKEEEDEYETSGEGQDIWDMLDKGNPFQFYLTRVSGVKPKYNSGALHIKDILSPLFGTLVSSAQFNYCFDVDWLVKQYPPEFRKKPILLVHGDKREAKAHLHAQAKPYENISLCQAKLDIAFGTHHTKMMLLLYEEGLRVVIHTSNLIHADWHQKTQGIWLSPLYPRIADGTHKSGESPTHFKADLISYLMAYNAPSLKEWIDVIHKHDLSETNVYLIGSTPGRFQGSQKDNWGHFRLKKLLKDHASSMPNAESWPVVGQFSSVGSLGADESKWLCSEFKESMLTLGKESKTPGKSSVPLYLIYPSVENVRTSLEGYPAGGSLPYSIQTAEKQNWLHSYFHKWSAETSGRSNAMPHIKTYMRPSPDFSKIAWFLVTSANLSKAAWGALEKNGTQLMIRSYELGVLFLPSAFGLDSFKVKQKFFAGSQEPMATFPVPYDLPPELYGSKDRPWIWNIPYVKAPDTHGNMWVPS
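Enzyme-compound mixtures sat 15 min at room temperature, followed by a 5 min reaction with 15 nM final substrate and 10 min with AlphaScreen beads. Recombinant human Tdp1 was used at 1 nM final.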
DT40 TDP1 no CPT – qHTS for Inhibitors of human tyrosyl-DNA phosphodiesterase 1 (TDP1): qHTS in cells in absence of CPT; DT40 Tdp1-/- hTDP1 cells, no CPT, ATP luminescence, 48 h; Potency, µM (titrated, usually from 46.2 µM), without a hit: top-dose activity change, negative = growth inhibition, hits mostly inhibitors; 420,000 tested, 15% active; AID 686978, 2013; note: potency is the fitted concentration of half-maximal effect; % is set by controls: 0 for no effect and ±100 for the full control effect; nearly all actives have a fitted effect of over 55% in size
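A cellular qHTS used chicken DT40 cells lacking endogenous Tdp1 but carrying stably transfected human TDP1. Compounds were applied without camptothecin, and cell growth kinetics were judged by ATP-dependent luminescence after ≥48 hr.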
TDP1 cell CPT – growth inhibition of DT40 Tdp1-/-;hTDP1 cells with camptothecin (screen for TDP1 inhibitors); chicken DT40 Tdp1-/-;hTDP1 cells + 20 nM CPT, ATP luminescence, 48 h; Potency, µM (titrated, usually from 46.2 µM), for inactives: top-dose activity change, negative = growth inhibition, most hits filed as inhibitors; 420,000 tested, 12% active; AID 686979; note: potency is the fitted concentration of half-maximal effect; % is set by controls: 0 for no effect and ±100 for the full control effect; nearly all actives have a fitted effect of over 55% in size
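Chicken DT40 Tdp1-/- cells stably complemented with human TDP1 were seeded at 400 cells/well in medium containing 20 nM camptothecin, exposed to pin-transferred compounds, and grown at 37 °C for at least 48 hr. Viability was read as ATP luminescence.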
IL-1B inflam inh – inhibitors of inflammasome signaling (IL-1 beta secretion); THP-1 LPS/ATP IL-1B secretion, AlphaLISA, 16 h; active compounds read low; activity change, % at 57.5 µM; 360,000 tested, 4.7% active; in the data active = activity change below about -50%; inconclusive = mostly about -30% to -49%; note: % is set by controls: 0 for no effect and ±100 for the full control effect
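THP-1 cells pretreated 1 hr with compounds (up to 57.5 uM final), then stimulated with LPS (250 ng/mL final) plus ATP (1.25 mM final); secreted IL-1B measured by AlphaLISA after 16 hr, decreased signal indicating inhibition.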
* hit, by the source's call; ? = inconclusive; · = not tested or not shown; ! = not active in a repeat; [ ] = dose if it differs, or a comment. Unless noted, calls come from the whole dose curve; as a rule, active = well fitted curve in the direction sought with a large enough effect; inconclusive = small, poorly fitted or top-dose-only effect, or another doubt; inactive = no such curve, though single readings can be large; an effect the other way counts as inactive or inconclusive.

SMILES	TGFb inhibitor	HepG2 tox	TDP1 block	DT40 TDP1 no CPT	TDP1 cell CPT	IL-1B inflam inh
COc1ccc(-n2nnnc2CNC(=O)c2ccc(S(=O)(=O)N3CCOCC3)cc2)cc1	3.4%	1.8%	1.4%	-13.5%	8.2%	10.0
Cc1cccc(C)c1OCC(O)CN1CCN(C(=O)c2ccccc2)CC1 (stereo not drawn)	3.8%	7.8%	·	-24.5%	?	31.1
COC1=CC(=O)c2nc(Cl)ccc2C1=O	0.891µM*	1.26µM*	·	1.03µM*	0.581µM*	-111.5*
Nc1c(Cl)cc(C(=O)NC2CC2)cc1Cl	-4.3%	-5.7%	·	20.6%	-0.9%	?
O=C(c1cccc(S(=O)(=O)N2CCCc3ccccc32)c1)N1CCN(c2ccccc2)CC1	?	-21.7%	-0.1%	20.6µM*	?	?
O=C(CCC1CCCCC1)Nc1ccccc1C(=O)N1CCOCC1	-20.1%	9.9%	5.4%	-19.7%	5.0%	7.1
Cc1ccc(NS(=O)(=O)c2ccc3nc(-c4ccccc4)[nH]c3c2)c(Cl)c1	?	-26.7%	2.5%	?	?	·
COc1cc(NC(=O)Cn2c(=O)nc(-c3ccccc3F)c3cc(Cl)ccc32)cc(OC)c1	-0.1%	-2.4%	6.2%	10.3µM*	14.6µM*	·
CCN(c1ccccc1)S(=O)(=O)c1ccc(C(=O)Nc2nnc(-c3ccco3)o2)cc1	?	-10.0%	9.2%	18.4µM*	?	14.4
O=C(Nc1nc2ccc(S(=O)(=O)N3CCCCC3)cc2s1)C1CCCO1 (stereo not drawn)	5.6%	2.8%	2.2%	?	?	-20.1
Cc1cc(Cl)c2oc(C(=O)N(C)CCc3cnn(C)c3)c(C)c2c1	-17.5%	1.7%	3.2%	-4.9%	18.4µM*	21.3
COc1cc(Cl)ccc1OC1(C)CCN(Cc2ccc(-c3ccccn3)cc2)C1 (stereo not drawn)	-5.9%	-38.1%	·	14.6µM*	?	-12.9
CSc1nc(N)nc2c1ncn2CC(=O)NCC1CCCO1 (stereo not drawn)	-0.8%	1.6%	0.5%	-3.1%	-10.7%	2.6
O=C(N/N=C/c1ccc2c(c1)OCO2)c1ccc(COCC(F)(F)C(F)F)cc1	-24.6%	-18.9%	56.2µM*	1.2%	-12.9%	5.2
Cc1cc(OCc2cccc(Cl)c2)c(C)cc1CN1CCOCC1	-1.2%	-17.7%	-8.1%	?	18.4µM*	-0.8
O=C1CN(C(=O)Cc2ccc(F)cc2)C(c2ccccc2)c2cc(Cl)ccc2N1 (stereo not drawn)	?	-33.2%	11.8%	18.4µM*	14.6µM*	·
COc1ccc(OC)c(CNC(=O)Cc2ccc(NC(=O)N3CCSc4ncccc43)cc2)c1	0.0%	-25.9%	-2.8%	?	?	·
CC1(C)Cc2c(cnn2-c2ccc(F)cc2)C(NC(=O)CCCN2CCCCC2=O)C1 (stereo not drawn)	4.1%	4.8%	2.4%	-4.3%	-1.7%	6.1
Cc1ccc(NC(=O)CSC(C)C(=O)NCCc2ccccn2)cc1 (stereo not drawn)	9.6%	-2.2%	-0.6%	-8.7%	-8.8%	-3.2
C(=C\c1nc(N2CCCC2)c2ccccc2n1)/c1ccccc1	?	-47.3%	0.6%	?	?	-98.2*
C[C@H](NC(=O)c1ccc(C(C)(C)C)cc1)C(=O)N1CCOCC1	3.7%	1.4%	0.3%	7.0%	-0.3%	6.4
CCN1CCSc2ccc(C(=O)NCc3cccc(F)c3)cc21	?	-66.0%	5.9%	18.4µM*	?	-4.4
CCOc1ccc(/C=C(\C(=O)O)c2ccc(S(=O)(=O)N3CCCCC3)s2)cc1OC	-2.4%	-2.1%	-10.3%	8.1%	8.1%	-7.9
COC(=O)c1c(-c2cccs2)csc1NC(=O)c1ccc(Cl)cc1	?	-6.6%	-14.1%	-61.9%	16.4µM*	·
CC(=O)N(CC#CCN(C(C)=O)c1ccccc1)c1ccccc1	-4.7%	-3.2%	·	?	-15.0%	7.6
SMILES	TGFb inhibitor	HepG2 tox	TDP1 block	DT40 TDP1 no CPT	TDP1 cell CPT	IL-1B inflam inh
COc1ccc(-n2nc3c(N4CCCC(C(=O)NCc5cccc(F)c5)C4)nnc(C)c3c2C)cc1 (stereo not drawn)	?	-51.8%	5.6%	13µM*	8.2µM*	·
c1ccc(NC2=NCCN2CC2CCCCCC2)cc1	?	-3.2%	2.3%	?	?	-6.2
CCOc1ccc(C(=O)Nc2ccc(-c3nc4ccccc4s3)c(C)c2)cc1OCC	?	-36.4%	1.5%	-0.4%	6.3%	·
CS(=O)(=O)N1CCC[C@@]2(CCN(Cc3ccccc3)C2)C1	·	·	·	-6.5%	12.1%	·
S=C(NCCc1ccccc1)NCC(c1ccco1)N1CCCCC1 (stereo not drawn)	-26.2%	-21.3%	7.7%	23.1µM*	?	?
COc1ccc(OC)c(NC(=O)CS(=O)(=O)Cc2nc(-c3ccc(C)cc3)oc2C)c1	-9.2%	-5.0%	6.9%	?	?	·
CC(C)OC(=O)CC(=O)CSc1nc2c(cc1C#N)CCC2	3.8%	6.2%	5.3%	8.2µM*	?	14.2
COc1ccc(Cc2nc3ccc(C(=O)N(C)Cc4nccs4)cc3o2)cc1OC	-5.7%	-14.5%	1.0%	?	10.3µM*	36.4
CCn1c(COc2ccc(=O)n(-c3ccccc3)n2)nnc1SCc1ccc(C)cc1	-39.3%	-1.0%	-6.7%	?	-28.0%	-4.1
Cc1ccc(OCC(=O)N(Cc2ccco2)Cc2ccc(C)o2)cc1	-16.5%	3.1%	7.0%	16.4µM*	16.4µM*	·
O=C1CCCc2nc(N3CCN(C(c4ccccc4)c4ccccc4)CC3)ncc21	0.0%	-19.9%	3.9%	20.6µM*	16.4µM*	-0.8
CC(=O)c1c(C)[nH]c(C(=O)OCC(=O)N2CCc3ccccc3C2)c1C	-8.5%	-2.1%	1.4%	16.4µM*	23.1µM*	59.5
COc1cccc(Nc2nc(C(N)CO)cs2)n1 (stereo not drawn)	13.0%	-9.5%	·	?	?	·
COc1ccc2c(c1)CCC1(C)CC(=O)C=C21 (stereo not drawn)	11.1%	2.5%	·	-23.9%	3.0%	-24.5
NC(=O)N/N=C\c1ccc([N+](=O)[O-])o1	·	·	-10.0%[56.1 µM]	·	·	·
OC1C(O)C(O)C(O)C(O)C1O (stereo not drawn)	-0.1%	17.5%	4.1%	?	15µM*!	10.5
COC(=O)NC(CC(C)=O)c1ccc2c(c1)OCO2 (stereo not drawn)	·	·	5.8%[21 µM]	·	·	·
Oc1cccc(C=Nc2cccc3ccccc23)c1O	?	-97.7%	10.2%	?	?	-59.3*
